POLI inh = blocks human DNA polymerase iota activity; Q9UNA4; Pol iota fluorescent replication assay, 10 min; Potency, µM (highest dose often 115 µM), for inactives: top-dose activity, negative = inhibition, hits mostly inhibitors; 390,000 tested, 1% active; note: potency is the fitted concentration of half-maximal effect
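Pol iota at 10 nM preincubated 15 min with compounds at room temperature; reaction started with fluorescent substrate, 50 nM final. Fluorescence read kinetically at 0 and 10 min; buffer-only wells as negative control.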
Pol beta inh = inhibitors of human DNA polymerase beta. Pol beta primer extension/strand displacement, fluorescence kinetic. 340,000 tested, 1.3% active. AID 485314. Potency, µM (doses to about 114 µM), for the others: at the highest dose activity change, negative = inhibition, hits mostly inhibitors; note: potency is the fitted concentration of half-maximal effect; % is set by controls: 0 for no effect and ±100 for the full control effect
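Homogeneous kinetic assay of primer extension and strand displacement by 10 nM Pol beta, preincubated 15 min at room temperature with compound before 50 nM substrate (final) was added. Read at 0 and 10 min; four-parameter Hill fit.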
POLK inh = blocks human DNA polymerase kappa activity | Q9UBT6 | purified Pol kappa, fluorescent DNA synthesis assay, 10 min | Potency, µM (highest dose often 107 µM), without a hit: at the highest dose activity, negative = inhibition, usual class: inhibitors | 400,000 tested, 0.53% active | AID 588579; note: potency is the fitted concentration of half-maximal effect; % is set by controls: 0 for no effect and ±100 for the full control effect
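10 nM Pol kappa was preincubated with compounds for 15 min at room temperature. Reaction started with 50 nM (final) substrate. Fluorescence read kinetically at 0 and 10 min.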
Pol eta inh = DNA polymerase eta (human) inhibition | recombinant Pol eta, fluorescent DNA replication assay | Potency, µM (series often up to 114 µM), for inactives: at the highest dose activity change, negative = inhibition, most hits filed as inhibitors | 390,000 tested, 1.2% active; note: potency is the fitted concentration of half-maximal effect; % is set by controls: 0 for no effect and ±100 for the full control effect
Target sequence (Q9Y253 whole entry, looked up): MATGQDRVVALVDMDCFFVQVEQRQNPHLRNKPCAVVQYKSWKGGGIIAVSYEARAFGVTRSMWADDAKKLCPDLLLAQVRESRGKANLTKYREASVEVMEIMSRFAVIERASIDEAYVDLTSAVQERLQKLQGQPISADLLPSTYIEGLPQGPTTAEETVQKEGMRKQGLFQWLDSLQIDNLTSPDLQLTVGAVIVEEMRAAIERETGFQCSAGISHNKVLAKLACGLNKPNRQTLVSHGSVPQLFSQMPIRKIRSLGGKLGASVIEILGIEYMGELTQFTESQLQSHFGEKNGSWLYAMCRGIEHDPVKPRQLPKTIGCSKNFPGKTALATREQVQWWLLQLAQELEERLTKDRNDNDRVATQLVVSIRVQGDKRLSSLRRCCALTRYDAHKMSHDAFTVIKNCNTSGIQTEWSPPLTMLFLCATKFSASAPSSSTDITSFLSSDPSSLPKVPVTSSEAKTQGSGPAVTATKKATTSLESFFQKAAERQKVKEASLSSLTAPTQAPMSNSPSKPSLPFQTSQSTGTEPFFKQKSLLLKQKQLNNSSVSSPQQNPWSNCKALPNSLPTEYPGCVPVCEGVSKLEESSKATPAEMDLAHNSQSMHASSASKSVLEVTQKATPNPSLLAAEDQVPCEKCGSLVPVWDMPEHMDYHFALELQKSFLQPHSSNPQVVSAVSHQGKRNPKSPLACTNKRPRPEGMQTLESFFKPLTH
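Fluorescent replication assay: 50 nM final substrate added after a 15 min room-temperature compound preincubation with 10 nM enzyme. Signal taken at 0 min and again at 10 min.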
PI5P4Ka inh = PI5P4K alpha (human) kinase inhibition; max response, %; AID 652105; PI5P4Kalpha enzyme, ADP-Glo luminescence, 60 min; hits give low values; P48426; 330,000 tested, 1.2% active; active = max response of -50% or lower; inconclusive = between -30% and -50%; inactive = -30% or higher; note: value at the top dose of about 77 µM; % is set by controls: 0 for no effect and ±100 for the full control effect
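PI5P4Kalpha ADP-Glo assay; 5 microM ATP final; 60 min RT reaction; HEPES pH 7.4/EGTA/CHAPS, 5% DMSO; controls lacking substrate or enzyme; luminescent end-point.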
WRN helicase inh = inhibitors of human WRN helicase; WRN helicase unwinding, fluorescent forked duplex, kinetic; Potency, µM (titrated, usually from 114 µM), for inactives: top-dose activity change, negative = inhibition, usual class: inhibitors; Q14191; 360,000 tested, 0.46% active; note: potency is the fitted concentration of half-maximal effect; % is set by controls: 0 for no effect and ±100 for the full control effect; nearly all actives have a fitted effect of over 55% in size
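WRN at 20 nM final was preincubated with compound for 15 min at room temperature; reaction started with 100 nM forked duplex oligonucleotide carrying fluorophore and quencher plus 2 mM ATP (final). Unwinding followed kinetically by red fluorescence (ex 525/em 598 nm).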
Active calls of the source: *; ? = inconclusive; / = not tested or not shown; [ ] = another dose, or the depositor's remark. In the library only some 2.8% were active in any assay of this set; here they are far more common. Unless noted, calls come from the whole dose curve; as a rule, active = well fitted curve in the direction sought with a large enough effect; inconclusive = small, poorly fitted or top-dose-only effect, or another doubt; inactive = no such curve, though single readings can be large; an effect the other way counts as inactive or inconclusive.

SMILES | POLI inh | Pol beta inh | POLK inh | Pol eta inh | PI5P4Ka inh | WRN helicase inh
CC(=O)c1ccc(OCCCC(=O)NCCc2ccccc2)cc1 | 13% | -3% | 0% | 3% | -4 | 5%
COc1ccc(-c2nsc(NC(=O)c3oc4cc(C)c(C)cc4c3C)n2)cc1 | 4% | 18% | -4% | -9% | / | /
COc1ccc(-c2nc(C)c(CCNC(=O)c3cc(OC)c(OC)c(OC)c3)s2)cc1OC | 13% | -15% | -8%[60.1 µM] | -21% | / | /
CC(=O)c1ccc(NC(=O)CCNC(=O)c2ccccc2Cl)cc1 | 1% | 0% | 3% | -6% | -5 | -7%
Cc1cc(C)c(S(=O)(=O)Nc2ncn[nH]2)cc1C | 40% | -1% | -6% | -6% | -11 | -3%
O=C(CN1C(=O)C2CC=CCC2C1=O)Nc1ccc(Br)cc1 (stereo unspecified) | 17% | 5% | -2% | -18% | 3 | -16%
O=[N+]([O-])c1ccc(/C=N/Nc2nc3ccccc3o2)cc1 | -1% | 45µM* | -3% | -1% | 2 | -2%
Nc1cc2nc3ccccc3oc-2cc1=O | 20µM* | 25µM* | 45µM* | ? | -28 | -1%[11.6 µM]
COc1ccc(/C(C)=N/NC(=O)CNC(=O)/C=C\c2ccco2)cc1 | 50µM* | 25µM* | 1%[60.1 µM] | 0% | -29 | -8%[11.6 µM]
O=C(N/N=C/c1ccc2ccccc2c1)c1ccc(COc2ccc3c(c2)CCC3)o1 | 2% | 35µM* | -3% | 10µM* | 10 | ?
CCOc1ccc(C(=O)C(C)OC(=O)Cn2[nH]c(=O)c3ccccc3c2=O)cc1 (stereo unspecified) | 2% | -8% | -9% | -11% | -1 | -34%
N#C/C(=C\c1c[nH]c2ccccc12)C(=O)c1ccc(O)c(O)c1 | 7.9µM* | 3.8µM* | 6µM* | 1.4µM* | / | /
COc1cc(/C=N/NC(=O)c2cc3ccccc3cc2O)ccc1OCCN1CCCCC1 | ? | 79µM* | -25% | -23% | -20 | -28%
NC(=O)c1ccc(NC(=O)COC(=O)CCN2C(=O)c3ccccc3C2=O)cc1 | 2% | / | -11% | -23% | -5 | 6%
COc1cc(CNc2ncnc3c2ncn3[C@H]2CN(Cc3ccc(Cl)cc3)C[C@@H](CO)O2)cc(OC)c1OC | / | / | / | / | 5 | 1%
CCC1C/C(=C\c2cccnc2)C(=O)/C(=C/c2cccnc2)C1 (stereo unspecified) | 22µM* | 0% | -6% | 11µM* | 3 | ?
CC1(C(=O)NC2CCCC2)CCC(=O)N1CCOc1ccccc1 (stereo unspecified) | / | / | / | / | 1 | 1%
CC(=O)Nc1cccc(OCC(=O)Nc2sccc2C(N)=O)c1 | 50µM* | 0% | -31% | ? | -7 | -2%[11.6 µM]
Nc1ccc2nc(-c3ccc(-c4nc5ccc(N)cc5[nH]4)cc3)[nH]c2c1 | ? | -15% | 50µM* | -19% | -24 | -27%[11.6 µM]
NC(=N\N=Cc1ccco1)/C(N)=N/N=Cc1ccco1 | ? | / | -39% | 45µM* | -27 | -34%
Nc1c(N(Cc2ccco2)C(=O)c2ccccc2F)c(=O)[nH]c(=O)n1Cc1ccccc1 | 31% | / | -11% | -14% | -1 | 5%
CNC(=O)C1(C(F)(F)F)C/C(=C\Cc2ccccc2)CCCO1 (stereo unspecified) | ? | / | -6% | / | / | /
